SMILES strings stand for the structures. Where “and” joins values, the source holds several entries; their conditions need not be identical. Equal entries are not always repeated. Records with an inconclusive call do not appear. Values without a mark were called inactive. Calls of active or inactive are those of the source. Calls come from the whole dose curve; as a rule, active = well fitted cell-killing curve with a large enough effect in the repeat runs; inconclusive = weak or mixed curves, or effect the other way; inactive = flat fitted curve, though single readings scatter.
% is set by controls: 0 for no effect and ±100 for the full control effect; potency is the fitted concentration of half-maximal effect.

The assay is described as follows: qHTS assay to identify small molecule antagonists of the androgen receptor (AR) signaling pathway using the MDA cell line - cell viability counter screen (AID 743041; note: nearly all actives have a fitted effect of over 45% in size). To be noted: MDA-kb2 viability, CellTiter-Fluor, 16 h, cells co-treated with R1881 androgen agonist; series mostly up to 70.3 µM; viability change, negative = cytotoxic: at the top concentration. An excerpt:
National Center for Advancing Translational Sciences [NCATS]
NIH Chemical Genomics Center [NCGC]
U.S. Environmental Protection Agency [EPA]
National Institutes of Environmental Health Sciences [NIEHS]
National Toxicology Program [NTP]
U.S. Food and Drug Administration [FDA]
Androgen receptor (AR), a nuclear hormone receptor, plays a critical role in AR-dependent prostate cancer and other androgen related diseases. Endocrine disrupting chemicals (EDCs) and their interactions with steroid hormone receptors like AR may cause disruption of normal endocrine function as well as interfere with metabolic homeostasis, reproduction, developmental and behavioral functions. To identify the compounds that inhibit AR signaling, MDA-kb2 AR-luc cell line (from ATCC, deposited by Wilson et al.) was used to screen the Tox21 10K compound library. MDA-kb2 AR-luc cell line is human breast carcinoma cell line that was stably transfected with a luciferase reporter gene under control of the MMTV promoter containing response elements for both androgen receptor (AR) and glucocorticoid receptor (GR). The cytotoxicity of the Tox21 compound library against the MDA-kb2 AR-luc cell line was tested in parallel by measuring the cell viability using CellTiter-Fluor assay (Promega, Madison, WI) in the same wells.
Tox21 Assay Protocol Summary:
MDA-kb2 AR-luc cells were dispensed at 3,000 cells/4 uL/well of culture medium into white wall/solid-bottom 1536-well plates using a Multidrop Combi (ThermoFisher Scientific, Waltham, MA) dispenser. After the assay plates were incubated at a 37C and 0% CO2 for 5 hr, 23 nL of compounds dissolved in DMSO, positive controls or DMSO only was transferred to the assay plate by a Pintool station (Kalypsys, San Diego, CA), followed by addition of 1 uL of agonist (R1881) in culture medium using a Bioraptr Flying Reagent Dispenser (FRD) workstation (Beckman Coulter, Indianapolis, IN, USA). The plates were incubated at a 37C and 0% CO2 for 16 h. After 15.5 h incubation, 1uL of CellTiter-Fluor reagent (Promega) was added using a Bioraptr FRD to each plate for measuring cytotoxicity. The fluorescence intensity was quantified on a ViewLux plate reader (PerkinElmer, Shelton, CT) following 30 min incubation at 37C and 0% CO2.
A general note: Quantitative high-throughput screening tests each substance at several concentrations.
As for `C1CC(COCC2CO2)CCC1COCC1CO1` (stereo not given), the “viability change, negative = cytotoxic” value was 2.59%.

For the compound `CNC(=O)c1cc(Oc2ccc(NC(=O)Nc3ccc(Cl)c(C(F)(F)F)c3)cc2)ccn1`, the Potency is 16.8 µM (active).

`CCCCNc1c(C(=O)OCC)c(C)nc2c1cnn2CC`: the “viability change, negative = cytotoxic” value was 3.21%.

In the case of `CCOC(=O)COc1ccc(C)cc1`, the “viability change, negative = cytotoxic” value was 0.689%.

`CC(=O)Oc1ccc(C2(c3ccc(OC(C)=O)cc3)Oc3ccccc3NC2=O)cc1`: the “viability change, negative = cytotoxic” value is -10.1%.

Turning to `CCN(CC)CCCN(c1ccccc1)C1Cc2ccccc2C1`, the Potency was 11.9 µM (active).

Regarding `CCCCC(CC)COC(=O)c1ccc(O)cc1` (stereo not given), the Potency entry is “inactive”.

Turning to `CCCSS/C(CCO)=C(\C)N(C=O)Cc1cnc(C)nc1N`, the “viability change, negative = cytotoxic” value is -8.19%.

`CC1CCCNC1` (stereo not given): the “viability change, negative = cytotoxic” value was 3.98%.

In the case of `CN(C)c1ccc(N=Nc2ccccc2C(=O)O)cc1`, the “viability change, negative = cytotoxic” value was -5.02%.

Consider `NC(=O)c1ccccc1N`, for which the “viability change, negative = cytotoxic” value is 12.5% [at 95 µM].

On to `Cc1cccc(C)c1NC(=O)CN1CCN(CCCC(c2ccc(F)cc2)c2ccc(F)cc2)CC1`, for which the “viability change, negative = cytotoxic” value was 2.23% [at 32.5 µM].

Turning to `O=C1c2c(O)ccc([N+](=O)[O-])c2C(=O)c2c([N+](=O)[O-])ccc(O)c21`, the Potency was 21.5 µM (active).

Turning to `COCC(=O)O[C@]1(CCN(C)CCCc2nc3ccccc3[nH]2)CCc2cc(F)ccc2[C@@H]1C(C)C`, the Potency was 9.44 µM (active).

In the case of `O=C(NO)c1ccccc1`, the “viability change, negative = cytotoxic” value is -14%.

On to `Clc1ccc(C(Cn2ccnc2)OCc2ccsc2Cl)c(Cl)c1` (stereo not given), for which the “viability change, negative = cytotoxic” value is -11.3%.

`CCC(=O)OCCc1ccccc1`: the “viability change, negative = cytotoxic” value was -3.03%.

On to `CSc1c(Cl)c(Cl)c(Cl)c(Cl)c1Cl`, for which the “viability change, negative = cytotoxic” value is 12.8%.

`O=C1C=CC(=O)N1c1ccccc1`: the Potency was 48.6 µM (active).

On to `CCC(C)c1cc([N+](=O)[O-])cc([N+](=O)[O-])c1OC(=O)OC(C)C` (stereo not given), for which the Potency was 54.5 µM (active).

`CCN=c1cc2oc3cc(NCC)c(C)cc3c(-c3ccccc3C(=O)OCC)c-2cc1C`: the Potency is 683 nM (active) and 386 nM (active).

Regarding `COc1cccc(CCc2ccccc2OCC(CN(C)C)OC(=O)CCC(=O)O)c1` (stereo not given), the “viability change, negative = cytotoxic” value is -7.8%.

Turning to `C(=C/c1ccccc1)/c1ccccc1`, the “viability change, negative = cytotoxic” value was -0.53% [at 95 µM].

Take `C=C1C(C)(C)[C@@]2(Cl)C(Cl)[C@]1(Cl)C(Cl)(Cl)C2(Cl)Cl` (stereo not given in full): the “viability change, negative = cytotoxic” value is -2.44%.

With `O=C1OC(OC(=O)c2cccnc2Nc2cccc(C(F)(F)F)c2)c2ccccc21` (stereo not given), the “viability change, negative = cytotoxic” value is 5.55%.

Regarding `Clc1ccc(C(c2ccccc2Cl)C(Cl)Cl)cc1` (stereo not given), the Potency result is “inactive”.

In the case of `Cc1cn[nH]c1`, the “viability change, negative = cytotoxic” value is 13.5%.

Consider `CC(CN(C)C)CN1c2ccccc2CCc2ccccc21` (stereo not given), for which the “viability change, negative = cytotoxic” value was 4.5% [at 32.5 µM].

Consider `O=C(O)c1cccc(Cl)n1`, for which the “viability change, negative = cytotoxic” value is 1.46%.

With `CC(C)(C)CC(C)(C)c1ccccc1O`, the “viability change, negative = cytotoxic” value is -26.7% [at 95 µM].

For `O=Nc1ccc(NO)cc1`, the “viability change, negative = cytotoxic” value was -5.12% [at 95 µM].

With `CNCC[C@H](Oc1cccc2ccccc12)c1cccs1`, the Potency was 24.8 µM (active).

For `CC(C)(C)C1=CC(=O)C=C(C(C)(C)C)C1=O`, the “viability change, negative = cytotoxic” value was 4.28%.

`c1cc(OCC2CO2)cc(OCC2CO2)c1` (stereo not given): the “viability change, negative = cytotoxic” value is -2.71%.

Consider `CCCCCCCCCCCC(=O)N(CC)CC`, for which the “viability change, negative = cytotoxic” value is 4.06%.

In the case of `CCOC(=O)[C@@](C)(N)Cc1ccc(O)c(O)c1`, the “viability change, negative = cytotoxic” value was -1% [at 32.5 µM].

As for `O=Cc1ccc(F)cc1`, the “viability change, negative = cytotoxic” value is -15.3%.

On to `CCNc1nc(NC(C)CC)nc(OC)n1` (stereo not given), for which the “viability change, negative = cytotoxic” value is 1.34%.

As to `Clc1ccccc1CN1CCc2sccc2C1`, the “viability change, negative = cytotoxic” value was 7.17%.

With `CN(C)CCOC(c1ccccc1)c1ccccc1` (tested in a mixture with another compound), the “viability change, negative = cytotoxic” value is -19.9% [at 95 µM].
